# PubChem BioAssay (Tox21)
# Results filed as inconclusive are left out. Values without a mark were called inactive. Calls of active or inactive are those of the source. Calls come from the whole dose curve; as a rule, active = well fitted cell-killing curve with a large enough effect in the repeat runs; inconclusive = weak or mixed curves, or effect the other way; inactive = no such curve, though single readings can be large or run the other way.
# Experiment: qHTS assay to identify small molecule agonists of the vitamin D receptor (VDR) signaling pathway - cell viability counter screen (AID 743224); note: nearly all actives have a fitted effect of over 50% in size
# Details: VDR-bla HEK293T viability, CellTiter-Glo luminescence, 16 h; series mostly up to 62.6 µM
# Description: U.S. Tox21 Program National Center for Advancing Translational Sciences [NCATS] NIH Chemical Genomics Center [NCGC] U.S. Environmental Protection Agency [EPA] National Institutes of Environmental Health Sciences [NIEHS] National Toxicology Program [NTP] U.S. Food and Drug Administration [FDA] Tox21 Assay Overview: The vitamin D receptor (VDR), a member of nuclear hormone receptor superfamily, plays a critical role in calcium homeostasis and bone metabolism. It is also involved in cell differentiation and growth, and thrombogenicity. […] The cytotoxicity of the Tox21 compound library against the VDR-bla cell line was tested in parallel by measuring the cell viability using CellTiter-Glo assay (Promega, Madison, WI) in the same wells.
# Tox21 Assay Protocol Summary: VDR-bla cells were dispensed at 2,000 cells/6 uL/well into black wall/clear-bottom 1536-well plates using a Multidrop Combi (Thermo Fisher Scientific, Waltham, MA) dispenser. After the assay plates were incubated at a 37C and 5% CO2 for 4 h, 23 nL of compounds dissolved in DMSO, positive controls or DMSO only was transferred to the assay plate by a Pintool station (Kalypsys, San Diego, CA). The plates were incubated at 37C and 5% CO2 for 16 h. After 1 uL of LiveBLAzerTM B/G FRET substrate was added using a Bioraptr Flying Reagent Dispenser (FRD) workstation (Beckman Coulter, Indianapolis, IN, USA), the plates were incubated at room temperature for 2 h, and fluorescence intensity was measured by an Envision plate reader (PerkinElmer, Shelton, CT). For cell viability readout that measures cytotoxicity, 3 ul/well of CellTiter-Glo reagent was added into the assay plates using a FRD. After 30 min incubation at room temperature, the luminescence intensity in the plates was measured using a ViewLux (PerkinElmer) plate reader.
# % is set by controls: 0 for no effect and ±100 for the full control effect.
Structure (SMILES),outcome,"activity change, negative = cytotoxicity"
CC(=O)CCc1ccc(OC(C)=O)cc1,inactive,
CCC(C)C(=O)OCCc1ccccc1 (stereo not given),inactive,
CC(C)=CCC[C@@](C)(O)[C@H]1CC=C(C)CC1,inactive,
CCCCCCC1(C)CCC(=O)O1 (stereo not given),inactive,
CC(=O)Nc1ccc(OC(=O)c2ccccc2OC(C)=O)cc1,inactive,
CC1=C(C(=O)O)N2C(=O)[C@@H](NC(=O)[C@H](N)C3=CCC=CC3)[C@H]2SC1,inactive,
O=C[O][Al]([O]C=O)[O]C=O,inactive,
CC(=O)CC(=O)Nc1ccc(C)cc1C,inactive,
Cn1nnc2c(C(N)=O)ncn2c1=O,inactive,
Nc1nnnn1-c1ccccc1,inactive,
Cc1ccc(C(C)NC(=O)[C@@H](NC(=O)OC(C)C)C(C)C)cc1 (stereo not given in full),inactive,
O=Cc1cc2ccccc2o1,inactive,
CC/C=C\CCOC(=O)c1ccccc1O,inactive,
CCCCCc1cccc(=O)o1,inactive,
C=Cc1ccc(C(C)(C)C)cc1,inactive,
N#CCC(=O)NN,inactive,
CCC[C@@H]1C[C@@H](C(=O)N[C@@H]([C@H]2O[C@H](SC)[C@H](O)[C@@H](O)[C@H]2O)[C@@H](C)O)N(C)C1,inactive,
COc1ccc2c(c1)c1c3n2CCN(C)C3=NCC1,inactive,
CCOC(=O)CC1(C)OCC(C)O1 (stereo not given),inactive,
O=C1NC(c2ccccc2)(c2ccccc2)C(=O)N1COP(=O)(O)O,inactive,

Structure (SMILES),outcome,"activity change, negative = cytotoxicity"
CC(=O)C(C)O (stereo not given),inactive,
CCCCCCCCCCCCCCC(=O)NC(CO)CCCCCCCCCCCCCC (stereo not given),inactive,
CC(C)NCC(O)c1ccc2ccccc2c1 (stereo not given),inactive,
O=C(Cn1ccnc1[N+](=O)[O-])NCc1ccccc1,inactive,
CC(=O)O[Si](C)(OC(C)=O)OC(C)=O,inactive,
CC(C)CCOC(=O)c1ccccc1,inactive,
C=CCCCCCCCC,inactive,
Cc1c(NC(=O)c2cccnc2)c(=O)n(-c2ccccc2)n1C,inactive,
CNCCS(=O)(=O)O,inactive,
CCCCOC(=O)C(C)O (stereo not given),inactive,
CC(=O)O[C@H]1C[C@@H]2CC[C@@]1(C)C2(C)C,inactive,
N[C@@H](Cc1ccc(O)cc1)C(=O)O,,18.1% [at 13.2 µM]
CC1=C(C(=O)O)N2C(=O)[C@@H](NC(=O)[C@H](N)c3ccccc3)[C@H]2SC1,inactive,
CC1CC(=O)CC(C)(C)C1 (stereo not given),inactive,
COc1nc(N)nc2nc[nH]c12,inactive,
CCCC(=O)OC/C=C(\C)CCC=C(C)C,inactive,
Cc1cc(-c2ccccc2)nnc1NCCN1CCOCC1,inactive,
OCC1CCC(CO)CC1 (stereo not given),inactive,
Cc1ccc2c(c1)C(=O)c1ccccc1C2=O,inactive,
COCCc1ccccn1,inactive,
